S2 tox: Viability Counterscreen for Primary qHTS for Inhibitors of ATXN expression; S2 cells (HEK-293 line with an ATXN2-luciferase reporter) viability, CellTiter-Fluor protease fluorescence, 24 h; Potency, µM (titrated, usually from 56.7 µM), most hits filed as cytotoxic; 400,000 tested, 0.49% active; AID 651635, 2014; further: nearly all actives have a fitted effect of over 40% in size
A549 tox: Nrf2 qHTS screen for inhibitors: counterscreen for cytotoxicity; 390,000 tested, 0.16% active; A549 ARE-Fluc cells, CellTiter-Fluor viability, 18-24 h; Potency, µM (series often up to 46 µM), most hits filed as inhibitors
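A549 ARE-Fluc cells in 5% FBS OPTI-MEM, 5000 cells/well, rested 2 h then exposed to compounds in concentration-response for 18-24 h at 37 °C. Viability by CellTiter-Fluor fluorescence (Ex 405/Em 525) after 30 min; luciferase luminescence (BugLite, 15 min, RT) read afterwards.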
Nrf2 block: Nrf2 qHTS screen for inhibitors | A549 ARE-Fluc reporter, luciferase luminescence, 18-24 h | Potency, µM (doses to about 46 µM), actives largely listed as inhibitors | 360,000 tested, 2.1% active | AID 504444, 2011; further: nearly all actives have a fitted effect of over 60% in size
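Two sequential reads on A549 ARE_Fluc cells exposed to compound for 18-24 h: a CellTiter-Fluor fluorescence read for viability, then a luciferase luminescence read for Nrf2/ARE activity.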
Nrf2 activator: qHTS of Nrf2 Activators; AREc32 ARE-luciferase reporter (MCF7-derived line), luminescence, 24 h; Potency, µM (top dose mostly 46.1 µM), usual class: activators; 410,000 tested, 0.31% active; further: nearly all actives have a fitted effect of over 65% in size
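Steps: seed AREc32_Fluc cells (1000/well, 5% FBS OPTI-MEM); incubate overnight at 37 deg C; add 23 nL compound; incubate 24 hr; add Steady-Glo; hold 30 min RT; read luminescence.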
ATXN2 expr inh: Primary qHTS for Inhibitors of ATXN expression; Potency, µM (top dose mostly 57 µM), most hits filed as inhibitors; AID 1745845, 2022; HEK-293 ATXN2-luciferase reporter, luminescence, 24 h; 360,000 tested, 0.72% active; further: nearly all actives have a fitted effect of over 55% in size
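qHTS (up to 57 uM final) was run with 24 h compound exposure of reporter cells at 37 °C. Each well was multiplexed: SteadyGlo luminescence measured ATXN2-luciferase expression after a fluorogenic Gly-Phe-AFC viability readout (25 uM final).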
Of the large screens only hits and unclear results are named; the others gave an inactive call; ! = not confirmed by another sample. The list is not random: actives were taken first. Their share in the collection is about 2.9%. The call rests on the fitted dose curve; in most records, active means well fitted curve in the direction sought with a large enough effect; inconclusive means small, poorly fitted or top-dose-only effect, or another doubt; inactive means no such curve, though single readings can be large; an effect the other way counts as inactive or inconclusive.

COc1ccc(-c2cc3nc(C)c(CCC(=O)N4CCN(c5cc(C)ccc5C)CC4)c(C)n3n2)c(OC)c1	Nrf2 block inconclusive
CCCN(CCC)c1c([N+](=O)[O-])cc(S(N)(=O)=O)cc1[N+](=O)[O-]	S2 tox 50.1µM, ATXN2 expr inh 50.1µM (no result: A549 tox, Nrf2 block, Nrf2 activator)
CCN1CCCC1CNC(=O)C(O)(c1ccccc1)c1ccccc1 (stereo not drawn)	none (no result: A549 tox, Nrf2 block, Nrf2 activator)
Cc1ccc(N2C(=O)NC(=O)/C(=C/C=C/c3ccco3)C2=O)cc1	S2 tox inconclusive, Nrf2 activator inconclusive, ATXN2 expr inh inconclusive
C1=C2CCCN[C@H]2[C@@H]2C[C@H]1[C@@H]1CCCCN1C2	none (no result: S2 tox, A549 tox, Nrf2 block, Nrf2 activator)
CCc1ccc(N2C(=O)NC(=O)/C(=C\C=C\c3ccco3)C2=O)cc1	S2 tox 10µM, A549 tox inconclusive, Nrf2 block inconclusive (no result: ATXN2 expr inh)
CN(C)c1ccc(CN2CCc3nc(N4CCN(c5ccccn5)CC4)ncc3C2)cc1	S2 tox inconclusive, ATXN2 expr inh 28.2µM (no result: Nrf2 block)
C=CCn1c(O)c(C(C)=NCc2ccc3c(c2)OCO3)c(=O)[nH]c1=O	Nrf2 block 20.6µM
CC(C)(C)c1ccc(C(=O)Nc2ccc3nc(SCC(=O)N4CCCC4)sc3c2)cc1	A549 tox inconclusive, Nrf2 block 14.6µM (no result: S2 tox, ATXN2 expr inh)
Cc1ccc([C@H]2C[C@H](n3cc(C4CC4)nn3)[C@@H](O)CN2Cc2cccs2)cc1	S2 tox inconclusive (no result: A549 tox, Nrf2 block)
CCOCCOC(C)=O	none (no result: A549 tox, Nrf2 block, Nrf2 activator)
CCC(C(=O)Nc1ccccc1C(=O)OC)n1nc(C)c2c(C)n(-c3ccc(C)cc3)nc2c1=O (stereo not drawn)	Nrf2 block 18.4µM (no result: S2 tox, ATXN2 expr inh)
CCNC(=O)CC1N=C(c2ccc(Cl)cc2)c2cc(OC)ccc2-n2c(C)nnc21 (stereo not drawn)	none (no result: S2 tox, A549 tox, Nrf2 block, Nrf2 activator)
O=C(O)CCCc1ccc(N(CCCl)CCCl)cc1	ATXN2 expr inh inconclusive
CCc1ccc(C2CCNCC2)cc1	none (no result: A549 tox, Nrf2 block, Nrf2 activator)
COc1ccc2c3c1O[C@H]1[C@@H](O)C=C[C@H]4[C@@H](C2)N(C)CC[C@@]341	S2 tox 14.1µM, ATXN2 expr inh inconclusive (no result: A549 tox, Nrf2 block, Nrf2 activator)
COc1cc(/C=C2\C(=O)NC(=O)N(c3ccccc3)C2=O)cc(OC)c1OC	none
Oc1ccc(-c2cccnc2)cc1CNC1CN2CCC1CC2 (stereo not drawn)	none (no result: A549 tox, Nrf2 block, Nrf2 activator, ATXN2 expr inh)
C[C@@]12OC(=O)[C@]1([C@@H](O)[C@@H]1C=CCCC1)NC(=O)[C@H]2CCCl	ATXN2 expr inh 0.0193µM (no result: S2 tox, A549 tox, Nrf2 block, Nrf2 activator)
COc1ccc(C2=NCC(=O)N(CC(=O)NCc3ccco3)c3sc4c(c32)CCCC4)cc1	A549 tox inconclusive, Nrf2 block 20.6µM
COC(=O)C1=C(C(=O)OC)C2OC1c1cc3ccccc3cc12	S2 tox inconclusive, Nrf2 block 20.6µM, ATXN2 expr inh inconclusive
CNCCc1ccc(OC)c(OC)c1	none
Cc1cccc(C2=NCC(=O)N(CC(=O)NCc3ccco3)c3sc4c(c32)CCCC4)c1	S2 tox inconclusive, Nrf2 block inconclusive, ATXN2 expr inh inconclusive
O=C1NC(=O)N(c2ccccc2)C(=O)/C1=C\C=C\c1ccccc1	S2 tox 14.1µM, ATXN2 expr inh 14.1µM
CCOc1cccc(=NC2CCCCC2)c2c(C)n(C)c(C)c12	S2 tox inconclusive, A549 tox inconclusive, Nrf2 block 16.4µM, ATXN2 expr inh inconclusive
CC1=CC(=C2C(=O)NC(=S)NC2=O)C=C(C(F)(F)F)N1Cc1ccccc1	S2 tox inconclusive, A549 tox 14.6µM, Nrf2 block inconclusive
CC#C[C@]1(O)CC[C@H]2[C@@H]3C[C@H](C)C4=CC(=O)CC[C@]4(C)[C@H]3CC[C@@]21C	none (no result: A549 tox, Nrf2 block, Nrf2 activator)
Cc1cnc(SCc2ccccn2)nc1C1CCCN(C(=O)c2cccc(-c3cccc(F)c3)c2)C1 (stereo not drawn)	S2 tox 31.6µM (no result: A549 tox, Nrf2 block, Nrf2 activator, ATXN2 expr inh)
CC(C)c1ccc(N2C(=O)NC(=O)/C(=C/C=C/c3ccco3)C2=O)cc1	A549 tox inconclusive, Nrf2 block inconclusive, ATXN2 expr inh 28.2µM (no result: S2 tox)
CCC(=NCc1ccc2c(c1)OCO2)c1c(O)n(C2CCCCC2)c(=O)[nH]c1=O	Nrf2 block 11.6µM (no result: A549 tox)
COc1cc2c3c(c1OC)Oc1ccc(cc1)C[C@H]1c4c(cc(OC)c(OC)c4Oc4ccc(cc4)C[C@@H]3N(C)CC2)CCN1C	ATXN2 expr inh inconclusive (no result: S2 tox)
CCc1ccc(-n2nc(C)c3c(C(=O)NCCc4ccc(OC)c(OC)c4)cc(C)nc32)cc1	S2 tox inconclusive, Nrf2 block 23.1µM
Cc1ccc(C)c(-n2c(C)nc3ccccc3c2=O)c1	S2 tox inconclusive (no result: ATXN2 expr inh)

Source: PubChem
